Results on ten compounds are retold here after PubChem BioAssay (NCI).

Among the test systems are HCT-15 colon; HT29 colon; SNB-75 CNS; SNB-19 CNS; U251 CNS; PC-3 prostate; SK-MEL-5 melanoma; UACC-62 melanoma; LOX IMVI melanoma; SK-MEL-28 melanoma; EKVX NSCLC; SN12C renal; UO-31 renal; TK-10 renal; ACHN renal; CAKI-1 renal; A498 renal; CCRF-CEM leukemia; MOLT-4 leukemia; SK-MEL-2 melanoma.
Holding throughout (experiment): NCI-60 one-dose screen, 48 h (100 = growth as untreated, 0 = no growth, -100 = all killed)
Details in all cases: 10 µM unless noted

The structures appear in SMILES notation. This is part of a sample that, as a whole, favours compounds with a hit. Of some 83,000 tested, about 20% had one in any assay.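 Method: cells in 96-well plates; compound added at one concentration; 48 h incubation; percent growth measured; values under 10 scored active.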 A number with no mark means an inactive call. Activity calls are given as the source filed them.

As for `COc1ccc2c(c1)c(-c1nonc1-c1cn(C)c3ccc(OC)cc13)cn2C`, the growth with HCT-15 colon was 25.4%; in the experiment with HT29 colon, 13.1%; in the experiment with SNB-75 CNS, 24%; with SNB-19 CNS it was 36.8%; with U251 CNS it was 33.7%; in the experiment on PC-3 prostate it was 50.1%. For the same compound, the growth with SK-MEL-5 melanoma was 38%; in the experiment on UACC-62 melanoma it was 26.3%; in the experiment on LOX IMVI melanoma, 39.7%; in the experiment on SK-MEL-28 melanoma, 60.8%; in the experiment with EKVX NSCLC, 47.4%; in the experiment on SN12C renal, 43.8%. Besides, the growth in the experiment with UO-31 renal was 49%; in the experiment on TK-10 renal, 71.2%; in the experiment with ACHN renal, 51.7%; in the experiment with CAKI-1 renal, 31.9%; in the experiment with A498 renal, 18.4%; with CCRF-CEM leukemia it was 26.6%. In the experiment on MOLT-4 leukemia, the growth was 25.4%.

In the case of `CCCCn1sc(=O)n(Cc2ccc(CNC(=O)OCc3ccc4c(Br)cc(Br)c(O)c4n3)cc2)c1=O`, the growth in the experiment with HCT-15 colon is 9.07% (active); in the experiment with HT29 colon it was 96.4%; with SNB-75 CNS it was 14.4%; in the experiment with SNB-19 CNS, 37.4%; in the experiment with U251 CNS it was 11.2%; in the experiment with PC-3 prostate it was 18.9%. The growth with SK-MEL-5 melanoma is -35.2% (active); in the experiment with UACC-62 melanoma, 37.6%; in the experiment with LOX IMVI melanoma, 22.9%; in the experiment with SK-MEL-28 melanoma it was 67.4%; with SK-MEL-2 melanoma, 45.6%; in the experiment with EKVX NSCLC it was 103%. The growth in the experiment on SN12C renal was 29.5%; in the experiment on UO-31 renal, 42.7%; in the experiment with TK-10 renal it was 74.8%; with CAKI-1 renal it was 22.4%; with A498 renal, -7.85% (active); with CCRF-CEM leukemia it was 18.1%. Besides, the growth in the experiment with MOLT-4 leukemia was 14.6%.

`COc1cc2c3c(c1O)-c1ccccc1[C@@H]1OC(=O)N(CC2)[C@H]31`: the growth with HCT-15 colon was 100%; in the experiment on HT29 colon, 106%; in the experiment with SNB-75 CNS, 90.5%; in the experiment with SNB-19 CNS it was 104%; with U251 CNS, 94.8%; in the experiment on PC-3 prostate, 70.7%. In addition, the growth in the experiment on SK-MEL-5 melanoma is 96.1%; in the experiment with UACC-62 melanoma it was 90.1%; with LOX IMVI melanoma, 99.1%; with SK-MEL-28 melanoma, 118%; with SK-MEL-2 melanoma, 97.6%; in the experiment on EKVX NSCLC it was 104%. The growth was 88.5% with UO-31 renal; 104% in the experiment on TK-10 renal; 106% in the experiment with ACHN renal; 95.4% in the experiment on CAKI-1 renal; 92.9% with A498 renal; 74.1% in the experiment with CCRF-CEM leukemia. Moreover, the growth in the experiment on MOLT-4 leukemia was 96.8%.

Consider `CCN(CC)CCCNCc1cc(-c2ccccc2)nc2cc(Cl)ccc12`, for which the growth was 12.1% with HCT-15 colon; -17.3% (active) with HT29 colon; 70.8% in the experiment on SNB-75 CNS; 68.9% with SNB-19 CNS; 11.5% with U251 CNS; 37% in the experiment on PC-3 prostate. Also, the growth in the experiment on SK-MEL-5 melanoma was -76.9% (active); in the experiment on UACC-62 melanoma, -61.3% (active); with LOX IMVI melanoma it was -20.6% (active); in the experiment with SK-MEL-28 melanoma, -92.4% (active); with SK-MEL-2 melanoma, -61.9% (active); with EKVX NSCLC, 80.9%. Besides, the growth in the experiment on SN12C renal was 38.2%; in the experiment with UO-31 renal, 11%; with TK-10 renal, 42.8%; with CAKI-1 renal it was 50.5%; with A498 renal, 22.3%; in the experiment on CCRF-CEM leukemia, 10.4%. Besides, the growth in the experiment on MOLT-4 leukemia is 13.6%.

In the case of `Cc1ccc(N=Nc2c(N)nn(-c3ccccc3)c2N)cc1`, the growth in the experiment with HCT-15 colon is 21%; with HT29 colon, 11.7%; in the experiment on SNB-75 CNS, 32.6%; with SNB-19 CNS, 46.7%; in the experiment with U251 CNS, 28.2%; with PC-3 prostate, 56.7%. Besides, the growth was -18.6% (active) with SK-MEL-5 melanoma; 31.5% with UACC-62 melanoma; 47.1% in the experiment with LOX IMVI melanoma; 56.8% in the experiment with SK-MEL-28 melanoma; 41.2% with SK-MEL-2 melanoma; 29.9% in the experiment on EKVX NSCLC. Moreover, the growth was 45.1% in the experiment with UO-31 renal; 43.6% in the experiment on TK-10 renal; 47.6% in the experiment with ACHN renal; -2.05% (active) in the experiment on CAKI-1 renal; 49.9% in the experiment on A498 renal; 8.89% (active) with CCRF-CEM leukemia. In addition, the growth in the experiment on MOLT-4 leukemia is 23.5%.

As for `Cc1c(N2CN3C[C@H](C)N4CN(c5c(C)n(C)n(-c6ccccc6)c5=O)CN5C[C@@H](C)N(C2)C3C54)c(=O)n(-c2ccccc2)n1C` (stereo not given in full), the growth in the experiment on HCT-15 colon was 96.4%; in the experiment on HT29 colon it was 102%; with SNB-75 CNS it was 107%; with SNB-19 CNS it was 101%; in the experiment with U251 CNS, 105%; in the experiment with PC-3 prostate, 94.2%. Moreover, the growth is 102% with SK-MEL-5 melanoma; 96.7% in the experiment with UACC-62 melanoma; 96% in the experiment on LOX IMVI melanoma; 101% in the experiment on SK-MEL-28 melanoma; 101% in the experiment with SK-MEL-2 melanoma; 96.1% with EKVX NSCLC. In addition, the growth in the experiment on UO-31 renal is 77.6%; in the experiment with TK-10 renal it was 110%; in the experiment on ACHN renal it was 103%; in the experiment on CAKI-1 renal, 87.5%; in the experiment with A498 renal it was 117%; with CCRF-CEM leukemia it was 102%. In the experiment with MOLT-4 leukemia, the growth is -17.9% (active).

Regarding `CCN(CC)c1ccc(N2C(=O)/C(=C/c3cccs3)SC2=S)cc1`, the growth with HCT-15 colon was 102%; with HT29 colon it was 101%; in the experiment on SNB-75 CNS, 93.9%; with SNB-19 CNS it was 94.6%; in the experiment on U251 CNS it was 89.1%; with PC-3 prostate, 64.1%. Also, the growth is 93.8% in the experiment on SK-MEL-5 melanoma; 80.8% with UACC-62 melanoma; 88.8% in the experiment with LOX IMVI melanoma; 97.6% in the experiment with SK-MEL-28 melanoma; 110% with SK-MEL-2 melanoma; 92.2% in the experiment on EKVX NSCLC. The growth in the experiment on UO-31 renal was 73.3%; with TK-10 renal it was 92.9%; in the experiment on ACHN renal, 94.3%; with CAKI-1 renal, 89.7%; in the experiment on A498 renal, 71.1%; in the experiment with CCRF-CEM leukemia, 83%. Also, the growth in the experiment with MOLT-4 leukemia was 97.9%.

As for `CCN(CC)c1ccc(/C=N/NC(=O)c2ccc(Nc3ccnc(C(F)(F)F)c3)cc2)c(O)c1`, the growth with HCT-15 colon was 19.6%; with HT29 colon, 0.587% (active); with SNB-75 CNS it was 37.1%; with SNB-19 CNS, 15.5%; in the experiment on U251 CNS it was 14%; in the experiment with PC-3 prostate it was 19.6%. Also, the growth in the experiment with SK-MEL-5 melanoma was -50.6% (active); in the experiment with LOX IMVI melanoma, -25.4% (active); in the experiment on SK-MEL-28 melanoma it was 47.4%; in the experiment with SK-MEL-2 melanoma, 56.8%; in the experiment on EKVX NSCLC, 11.2%; with SN12C renal, 24.4%. In addition, the growth with UO-31 renal is 4.15% (active); in the experiment on TK-10 renal it was 43.5%; in the experiment on ACHN renal, 7.21% (active); in the experiment with CAKI-1 renal, 7.86% (active); in the experiment on A498 renal, 44.3%; in the experiment with CCRF-CEM leukemia, 25.5%. Also, the growth in the experiment on MOLT-4 leukemia is 103%.

`C=CC(C)(O)CC/C=C(\CO)C(=O)OC1C(C)OC(O[C@](C)(C=C)CC/C=C(\CO)C(=O)O[C@H]2C[C@@]3(C(=O)OC4OC(CO)C(O)C(O)C4OC4OC(C)C(OC5OC(CO)C(O)C5O)C(OC5OC(CO)C(O)C(O)C5O)C4O)C(CC2(C)C)C2=CCC4[C@@]5(C)CC[C@H](OC6OC(COC7OC(C)C(O)C(O)C7OC7OCC(O)C(O)C7O)C(O)C(O)C6NC(C)=O)C(C)(C)C5CC[C@@]4(C)[C@]2(C)C[C@H]3O)C(O)C1O` (stereo not given in full): the growth is 66.3% with HCT-15 colon; 21.5% in the experiment on HT29 colon; -34.9% (active) in the experiment with SNB-75 CNS; -54.1% (active) in the experiment with SNB-19 CNS; -84.5% (active) in the experiment with U251 CNS; -68.9% (active) in the experiment with PC-3 prostate. The growth was 74.6% in the experiment on SK-MEL-5 melanoma; -36.7% (active) in the experiment on LOX IMVI melanoma; -90.3% (active) in the experiment on SK-MEL-28 melanoma; -73.8% (active) in the experiment on SK-MEL-2 melanoma; -6.51% (active) in the experiment with EKVX NSCLC; -30.1% (active) in the experiment with SN12C renal. Moreover, the growth in the experiment with UO-31 renal is -57.7% (active); in the experiment with TK-10 renal, -83% (active); in the experiment on ACHN renal, -87.7% (active); in the experiment with CAKI-1 renal, -70% (active); in the experiment on A498 renal, -81% (active); in the experiment on CCRF-CEM leukemia, -17.1% (active). Moreover, the growth in the experiment on MOLT-4 leukemia is -21.5% (active).

With `Cc1ccc(-c2csc(NC(=O)N3CCN(c4cc5c(cc4F)c(=O)c(C(=O)O)cn5C4CC4)CC3)n2)cc1`, the growth in the experiment with HCT-15 colon was 9.36% (active); in the experiment on HT29 colon, 4.65% (active); with SNB-75 CNS, 31.5%; with SNB-19 CNS it was 26.9%; in the experiment on U251 CNS it was 15.4%; in the experiment on PC-3 prostate it was 7.37% (active). For the same compound, the growth in the experiment on SK-MEL-5 melanoma was -75.2% (active); in the experiment on UACC-62 melanoma it was 3.86% (active); in the experiment with LOX IMVI melanoma, 2.73% (active); with SK-MEL-28 melanoma, 35%; in the experiment with EKVX NSCLC, 20.4%; in the experiment with SN12C renal, 15.5%. Also, the growth in the experiment with UO-31 renal is 8.87% (active); in the experiment with TK-10 renal, 26.1%; in the experiment on ACHN renal it was 5.91% (active); in the experiment on CAKI-1 renal it was 22.2%; in the experiment with A498 renal, 2.51% (active); in the experiment on CCRF-CEM leukemia it was 12.9%. Further, in the experiment on MOLT-4 leukemia, the growth was 3.49% (active).
